The list is not random: actives were taken first. Their share in the collection is about 7.9%.
KB-3-1 cytotox: qHTS assay for MDR1-selective chemotherapeutics: Primary screen using the parental adenocarcinoma cell KB-3-1. KB-3-1 viability, CellTiter-Glo ATP luminescence, 72 h. Potency, µM (series often up to 46.1 µM), actives largely listed as cytotoxic. actives 1.4% (n = 400,000). AID 1347075, 2019; also: nearly all actives have a fitted effect of over 60% in size
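Parental KB-3-1 adenocarcinoma cells in phenol-red-free DMEM with 10% FBS were pin-treated with compounds at several concentrations, incubated 72 h at 37 °C, and viability read by CellTiter-Glo luminescence; concentration-effect curves were fitted after normalization.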
KB-V1 MDR tox: qHTS assay for MDR1-selective chemotherapeutics: Primary screen using the drug-selected MDR subline cells KB-V1 | actives 3.4% (n = 400,000) | AID 1347076, 2019 | KB-V1 MDR cells viability, CellTiter-Glo, 72 h | Potency, µM (titrated, usually from 46.1 µM), hits mostly cytotoxic; also: nearly all actives have a fitted effect of over 60% in size
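Cells of the MDR subline KB-V1 are plated, dosed with compound at multiple concentrations, and incubated 72 h at 37 degrees C; CellTiter-Glo is then added and luminescence read after 10 min.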
HT1080 IDH1KD tx: qHTS for induction of synthetic lethality in tumor cells producing 2HG: qHTS for the HT-1080-IDH1KD cell line; HT-1080 IDH1 knockdown viability, ATP luminescence, 48 h; Potency, µM (series often up to 46.1 µM), usual class: cytotoxic; actives 2% (n = 360,000)
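In this qHTS, HT-1080 cells depleted of IDH1 are exposed for 48 h at 37 °C to compound titrations. Toxicity is scored from CellTiter-Glo luminescence, with DMSO as full viability and medium alone as none.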
SW480 rereplic: A quantitative high throughput screen for small molecules that induce DNA re-replication in SW480 colon adenocarcinoma cells | Potency, µM (top dose mostly 46.1 µM), hits mostly activators | SW480 DNA re-replication, Hoechst DNA content imaging, 48 h | actives 1.8% (n = 340,000); also: nearly all actives have a fitted effect of over 55% in size
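Cells (250 per well) received 23 nL compound or DMSO by pin tool and were kept 48 hr at 37 C, 5% CO2. Nuclei were then stained with Hoechst for 40 min and scanned for DNA content.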
HT1080-NT tox: qHTS for induction of synthetic lethality in tumor cells producing 2HG: qHTS for the HT-1080-NT fibrosarcoma cell line. HT-1080-NT fibrosarcoma viability, CellTiter-Glo ATP luminescence, 48 h. Potency, µM (top dose mostly 46.1 µM), hits mostly cytotoxic. actives 1.6% (n = 360,000);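 also: NT is the 2HG producing partner of a matched IDH1 knockdown line; nearly all actives have a fitted effect of over 55% in size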
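Fibrosarcoma NT cells, 750 per well in 5% FBS RPMI, were exposed to compound for 48 hours. Viability: CellTiter-Glo luminescence.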
MCF10A rereplic: A quantitative high throughput screen for small molecules that induce DNA re-replication in MCF 10a normal breast cells; Potency, µM (series often up to 46.1 µM), most hits filed as activators; MCF 10A DNA re-replication, Hoechst nuclear intensity, 48 h; AID 624296, 2012; actives 2.9% (n = 350,000); also: nearly all actives have a fitted effect of over 50% in size
Of the large screens only hits and unclear results are named; the others gave an inactive call. Calls follow the shape of the dose curve; as a rule, active = well fitted curve in the direction sought with a large enough effect; inconclusive = small, poorly fitted or top-dose-only effect, or another doubt; inactive = no such curve, though single readings can be large; an effect the other way counts as inactive or inconclusive.

Cc1ccccc1Nc1nc(N)c2ccccc2n1	KB-3-1 cytotox inconclusive, KB-V1 MDR tox inconclusive, HT1080 IDH1KD tx 16µM, HT1080-NT tox inconclusive
COc1ccc(OC)c(N2CC(O)=C(c3nc4ccccc4s3)C2=N)c1	none
CCOc1ccc(Nc2nc(N)c3ccccc3n2)cc1	KB-3-1 cytotox inconclusive, KB-V1 MDR tox inconclusive, HT1080 IDH1KD tx 18µM, HT1080-NT tox 21µM, MCF10A rereplic inconclusive
CN1CCN(Cc2cc(Cl)c3cccnc3c2OC(=O)c2cccs2)CC1	KB-3-1 cytotox inconclusive, KB-V1 MDR tox 5.8µM, SW480 rereplic inconclusive, MCF10A rereplic inconclusive
O=C(Nc1ccc(N2CCN(C(=O)c3ccccc3)CC2)c(Cl)c1)c1ccco1	KB-3-1 cytotox inconclusive, KB-V1 MDR tox inconclusive, HT1080 IDH1KD tx inconclusive, MCF10A rereplic inconclusive
C[C@@H]1CN([C@H](C)CO)C(=O)c2cc(Br)cnc2O[C@H]1CN(C)C(=O)CC1CC1	none (no result: SW480 rereplic, MCF10A rereplic)
CCNc1nc(C23CC4CC(CC(C4)C2)C3)cs1	SW480 rereplic inconclusive, MCF10A rereplic 23µM
COc1ccc(C(=O)/C=C/C(=O)N(Cc2ccccc2OC)C(C(=O)NC2CCCCC2)c2ccncc2)c(O)c1 (stereo not given)	KB-3-1 cytotox inconclusive, KB-V1 MDR tox inconclusive, HT1080 IDH1KD tx inconclusive, HT1080-NT tox inconclusive, MCF10A rereplic inconclusive
O=[N+]([O-])c1ccc2[nH]c(=S)[nH]c2c1	none
CCC(C)Nc1nc(-c2ccccn2)nc2ccccc12 (stereo not given)	KB-3-1 cytotox 15µM, KB-V1 MDR tox inconclusive, HT1080 IDH1KD tx inconclusive, HT1080-NT tox inconclusive
CCc1cccc(NC(=O)CCc2nc3cccnc3n2Cc2ccc(OC)cc2)c1	KB-V1 MDR tox inconclusive (no result: HT1080 IDH1KD tx, SW480 rereplic, HT1080-NT tox, MCF10A rereplic)
CC(C)c1ccc(NC(=O)Cn2c(=O)n(CCc3ccccc3)c(=O)c3ccccc32)cc1	none (no result: HT1080 IDH1KD tx, SW480 rereplic, HT1080-NT tox, MCF10A rereplic)
CC(C)(C)c1ccc(C(=O)CC(Sc2ccc(Cl)cc2)C(=O)O)cc1 (stereo not given)	KB-3-1 cytotox inconclusive, KB-V1 MDR tox inconclusive, HT1080 IDH1KD tx 14.6µM, SW480 rereplic inconclusive, HT1080-NT tox 11.6µM, MCF10A rereplic 23.1µM
COc1ccccc1CNC(=O)CCCn1c(=O)c2ccccc2n(CC(=O)Nc2c(C)cc(C)cc2C)c1=O	KB-V1 MDR tox inconclusive (no result: HT1080 IDH1KD tx, SW480 rereplic, HT1080-NT tox, MCF10A rereplic)
CC1(C(=O)NS(=O)(=O)c2cccc(Cl)c2)CCN1C(=O)C1(c2ccc(Cl)cc2)CC1 (stereo not given)	none (no result: SW480 rereplic, MCF10A rereplic)
O=C(Cn1ncc2c1-c1ccccc1OC2)N1CCN(Cc2ccccc2)CC1	none
O=C(CCc1ccccc1)Nc1ccccc1OC(=O)c1ccccc1	none
C[C@H](NC(=O)c1nc[nH]c1C(=O)N[C@H](C)c1ccccc1)C(=O)OC(C)(C)C	KB-V1 MDR tox inconclusive
COc1ccc(C(=O)c2sc3nc(-c4ccccc4)ccc3c2N)cc1	KB-3-1 cytotox inconclusive, SW480 rereplic 20.6µM, MCF10A rereplic 3.66µM
CCOc1ccc(/C=C2\CCC(C3CCCC3)C2=O)cc1 (stereo not given)	none
CC1=C(C(=O)Nc2cccnc2)C(c2cccc(F)c2)n2nc(SCc3ccccc3F)nc2N1 (stereo not given)	KB-V1 MDR tox inconclusive (no result: HT1080 IDH1KD tx, SW480 rereplic, HT1080-NT tox, MCF10A rereplic)
O=[N+]([O-])c1ccc2nc(C3CCCCC3)[nH]c2c1	none
Nc1ccc2c(C(F)(F)F)cc(C(F)(F)F)nc2n1	KB-V1 MDR tox inconclusive, SW480 rereplic inconclusive, MCF10A rereplic inconclusive
NC(=Nc1ccccc1)N(c1ccccc1)c1ccccc1	SW480 rereplic inconclusive, MCF10A rereplic 11.6µM
CCOc1ccc(-c2c(C#N)c(N)nc3sc(C(=O)c4ccccc4)c(N)c23)cc1	none
CCOC(=O)c1c(NC(=O)C2c3ccccc3Oc3ccccc32)sc(C)c1CC	none (no result: HT1080 IDH1KD tx, SW480 rereplic, HT1080-NT tox, MCF10A rereplic)
Cc1cc(N2CCCC(C(=O)Nc3ccc4c(c3)CCC4)C2)n2ncnc2n1 (stereo not given)	KB-3-1 cytotox inconclusive, KB-V1 MDR tox 4.61µM, HT1080 IDH1KD tx inconclusive
C[C@H](NC(=O)c1nc[nH]c1C(=O)NC(c1ccccc1)c1ccccc1)C(=O)OC(C)(C)C	KB-3-1 cytotox inconclusive, KB-V1 MDR tox 8.2µM, HT1080 IDH1KD tx inconclusive, HT1080-NT tox inconclusive
Cc1c(C(=O)N(C)Cc2ccc(F)cc2)sc(=O)n1Cc1ccccc1C#N	KB-V1 MDR tox inconclusive (no result: SW480 rereplic, MCF10A rereplic)
Cc1ccc2nc(-c3cc(NC(=O)COc4ccc(C)c(C)c4)ccc3Cl)oc2c1	none (no result: HT1080 IDH1KD tx, SW480 rereplic, HT1080-NT tox, MCF10A rereplic)
Cc1cc(C)c(NC(=O)c2ncoc2-c2ccco2)c(C)c1	none (no result: HT1080 IDH1KD tx, SW480 rereplic, HT1080-NT tox, MCF10A rereplic)
O=C(Cn1ncc2c3ccccc3n(Cc3ccccc3)c2c1=O)N1CCN(c2ncccn2)CC1	KB-3-1 cytotox inconclusive, KB-V1 MDR tox 5.2µM
